Experimental data reported in the supplement of paper PMC13380429.
Values without a mark were called inactive.

System: Vero E6 infected with SARS-CoV-2
Assay: inhibition of SARS-CoV-2 cytopathic effect; higher = more antiviral protection, active = above 15
Details: 48 h

Row | Compound | inhibition of SARS-CoV-2 cytopathic effect (1 nM) [%] | inhibition of SARS-CoV-2 cytopathic effect (8.33 nM) [%] | inhibition of SARS-CoV-2 cytopathic effect (100 nM) [%] | inhibition of SARS-CoV-2 cytopathic effect (833.33 nM) | inhibition of SARS-CoV-2 cytopathic effect (10000 nM)
1 | Cc1ccc(C(C)C)c(O)c1 [thymol] | 2.55 | -2.55 | -2.75 | -1.48% | -1.32%
2 | Nc1nc(-c2nn(Cc3ccccc3F)c3ncccc23)ncc1C1CC1 | 1.54 | 2.15 | -0.39 | -2.42% | -5.17%
3 | CC(C)COC(=O)c1ccc(N)cc1 [isobutamben] | -0.32 | -0.5 | -1.06 | -2.97% | 1.5%
4 | COC(=O)C1=CCCN(C)C1 [arecoline] | 1.27 | 1.95 | -1.54 | -1.35% | 1.15%
5 | CC12CCC(C(Br)C1=O)C2(C)C (stereo not given) [3-bromocamphor] | -1.02 | 0.99 | -0.16 | 1.85% | 0.04%
6 | COc1cc(SC)ccc1C(=O)N1CCC(Cc2ccccc2)CC1 | 4.96 | 7.9 | 8.76 | 9.01% | 7.35%
7 | O=C(Nc1cc(C(F)(F)F)cc(C(F)(F)F)c1)c1cnc(Cl)nc1C(F)(F)F | 0.53 | -0.29 | 0.4 | -4.18% | -13.9%
8 | Cc1noc(C)c1-c1cc(O)cc([C@@H](O)c2ccccc2)c1 | -2.32 | 1.84 | -0.24 | 1.24% | -8.49%
9 | CC1(C)S[C@@H]2[C@H](NC(=O)[C@H](N)c3ccc(O)cc3)C(=O)N2[C@H]1C(=O)O [amoxicillin] | -2.41 | -1 | -0.76 | -0.16% | -2.88%
10 | O=C1NC(=S)NC(=O)C1C(=O)Nc1ccccc1 [merbarone] | -0.86 | -1.86 | -0.15 | -0.03% | 1.95%
11 | O=P(O)(NCCCl)NCCCl [palifosfamide] | 0.85 | 0.49 | 3.57 | -1.07% | -7.07%
12 | O=C(O)/C=C/c1ccc(Cn2ccnc2)cc1 [ozagrel] | 0.02 | 3.28 | 0.19 | 0.75% | -0.91%
13 | O=C(NC1(c2ccccc2)CC1)c1c(CN2CCC(N3CCCCC3)CC2)c(-c2cccc(C(F)(F)F)c2)nc2cc(Br)ccc12 | 1.74 | 3.71 | 1.73 | -4.53% | -13.1%
14 | O=c1c2ccccc2[se]n1-c1ccccc1 [Ebselen] | 2.29 | 0.73 | 0.59 | 1.45% | 1.28%
15 | O[C@@H]1CCCC[C@H]1N1CCC(c2ccccc2)CC1 (racemic) [vesamicol] | 0.17 | 1.74 | 0.78 | 1.42% | 1.14%
16 | CC(=O)OC[C@H]1O[C@@H]([S-])[C@H](OC(C)=O)[C@@H](OC(C)=O)[C@@H]1OC(C)=O.CCP(CC)CC.[Au+] [auranofin] | 3.21 | 4.4 | 7.71 | 18.4% (active) | -21.1%
17 | Cc1cccc(-c2n[nH]cc2-c2ccc3ncccc3n2)n1 [repsox] | -0.69 | 2.3 | -2.26 | -4.59% | -4.62%
18 | Cc1cc(Nc2nc(N[C@@H](C)c3ncc(F)cn3)ncc2Cl)[nH]n1 | -1.19 | -0.46 | -0.68 | 0.25% | 0.25%
19 | CC1(C)OC[C@@H](COC(=O)CCc2ccc(OC[C@@H](O)CNCCNC(=O)N3CCOCC3)cc2)O1 [landiolol] | -7.81 | -4.59 | -1.18 | -1.43% | -1.67%
20 | CN(C)[C@@H]1C(O)=C(C(N)=O)C(=O)[C@@]2(O)C(O)=C3C(=O)c4c(O)ccc(Cl)c4[C@@](C)(O)[C@H]3C[C@@H]12 | 0.81 | 3.66 | 0.73 | 1.21% | -0.28%

Row | Compound | inhibition of SARS-CoV-2 cytopathic effect (1 nM) [%] | inhibition of SARS-CoV-2 cytopathic effect (8.33 nM) [%] | inhibition of SARS-CoV-2 cytopathic effect (100 nM) [%] | inhibition of SARS-CoV-2 cytopathic effect (833.33 nM) | inhibition of SARS-CoV-2 cytopathic effect (10000 nM)
21 | CCC(=O)c1ccc(OCC(O)CN2CCN(c3ccccc3)CC2)cc1 (stereo not given) [centpropazine] | -4.09 | -0.61 | -2.65 | -0.96% | -0.58%
22 | C[N+]12CCC(CC1)C(OC(=O)C(O)(c1ccccc1)c1ccccc1)C2 (stereo not given) [clidinium] | -2.04 | 1.76 | -0.23 | 0.86% | -1.97%
23 | CO/N=C(\C(=O)N[C@@H]1C(=O)N2C(C(=O)O)=CCS[C@H]12)c1csc(N)n1 [ceftizoxim] | -1.24 | -13.2 | -0.8 | 0.85% | 0.82%
24 | C[C@]12CCC(=O)C=C1CC[C@@H]1[C@@H]2C(=O)C[C@]2(C)C(=O)CC[C@@H]12 [adrenosterone] | 0.47 | -2.37 | 0.08 | 1.4% | 2.11%
25 | O=C(Nc1ccc(Br)cc1)c1cc(Br)cc(Br)c1O [tribomsalan] | -1.03 | -3.93 | -1.03 | -0.02% | 6.65%
26 | COc1cccc(C(=O)CCN[C@@H](C)[C@H](O)c2ccccc2)c1 [oxyfedrine] | 0.05 | 1.34 | -0.45 | 0.14% | 1.77%
27 | COc1cc(OC)c(/C=C/S(=O)(=O)Cc2ccc(OC)c(OP(=O)(O)O)c2)c(OC)c1 [briciclib] | 1.41 | 1.56 | -1.04 | -0.82% | -1.99%
28 | CCS(=O)(=O)N1CCN(c2ccc(Nc3ncc(C(N)=O)c(NC4CC4)n3)cc2)CC1 | -1.63 | -0.99 | -2.24 | 2.08% | -5.53%
29 | COc1cc(N2CCC(N3CCN(C)CC3)CC2)ccc1Nc1ncc(Cl)c(Nc2ccccc2S(=O)(=O)C(C)C)n1 | -0.23 | -4.02 | -0.56 | -0.6% | -15.5%
30 | Cc1cc(CC(C)CC(C)(C)C)n(O)c(=O)c1 (stereo not given) [piroctone-olamine] | -1.12 | 3.7 | 3.23 | 1.26% | -1.5%
31 | COCC1(CO)C(=O)C2CCN1CC2 (stereo not given) | -1.69 | -1.26 | -0.44 | -0.13% | 4.84%
32 | COc1ccccc1CC(=N)N1C[C@@H]2C(=O)CCC(c3ccccc3)(c3ccccc3)[C@@H]2C1 | -0.54 | 2.21 | 1.93 | 3.76% | -2.17%
33 | COc1cc2c(cc1OC)CN(CCc1ccc(NC(=O)c3cc(OC)c(OC)cc3NC(=O)c3cnc4ccccc4c3)cc1)CC2 [tariquidar] | 1.54 | -1.28 | 2.75 | 1.99% | -0.52%
34 | COc1ncc(-c2ccc3nccc(-c4ccnnc4)c3c2)cc1NS(=O)(=O)c1ccc(F)cc1F | -1.37 | -0.94 | -8.41 | -8.47% | 3.03%
35 | CCC(=O)NS(=O)(=O)c1ccc(-c2c(-c3ccccc3)noc2C)cc1 [parecoxib] | -0.31 | 0.02 | 1.66 | 1.26% | -1.54%
36 | CN[C@@H]1[C@H](O)[C@H](NC)[C@H]2O[C@@]3(O)C(=O)C[C@@H](C)O[C@H]3O[C@@H]2[C@H]1O [spectinomycin] | 1.83 | 2 | 1.36 | 4.54% | 3.59%
37 | O=C(O)c1ccccc1Nc1cc(Cl)ccc1C(=O)O [lobenzarit] | 0.49 | -0.08 | 0.37 | 2.27% | -3.63%
38 | COc1ccc2c(c1)C=C1Cn3c-2c(C2CCCCC2)c2ccc(cc23)C(=O)NS(=O)(=O)N(C)CCOCCN(C)C1=O | 3.67 | 0.37 | 0.59 | 2.72% | 8.22%
39 | Cc1cc(Nc2ccc(NC(=O)c3ccc(Nc4ccnc5ccccc45)cc3)cc2)nc(N)n1 | -1.09 | 0.62 | 2.48 | 3.69% | 20.3% (active)
40 | C#C[C@]1(O)CC[C@H]2[C@@H]3CCc4cc(OC5CCCC5)ccc4[C@H]3CC[C@@]21C [quinestrol] | -2.85 | -1.33 | -0.65 | 0.63% | 15.7% (active)
